According to PubChem BioAssay (NCI):
About 83,000 compounds went through this panel and 20% of them were active in at least one assay; those are over-represented in the sample as a whole.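 Results are percent growth after 48 hours of single-concentration exposure. 100 means growth as in untreated cells, lower positive values show inhibition; negative values down to -100 show cell death.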 Unmarked numbers belong to inactive results. Calls of active or inactive are those of the source. Rule for the calls: active = growth percent below 10; inactive = the rest.

Tested on: HL-60(TB) leukemia
Test: NCI-60 one-dose screen, 48 h (100 = growth as untreated, 0 = no growth, -100 = all killed)
Conditions: 10 µM unless noted

Row | SMILES | growth
1 | CC(C)(C)CC(N)=O | 120%
2 | Cc1cc2c(cc1C)Nc1sc(NC(=O)CN3CCN(C)CC3)nc1C(=O)N2 | 83.3%
3 | COc1ccc(-c2nc3ncccn3c2-c2nnc(-c3ccsc3C)o2)cc1 | 92.5%
4 | O=C(Nc1ccc(F)cc1)c1cc([N+](=O)[O-])ccc1O | 59.6%
5 | Oc1ccc(CCC2CCCC(CCc3ccc(OCCF)cc3)N2)cc1 (configuration not stated) | 82%
6 | C/C(=C(\c1ccc(OCCN2CCCCCC2)cc1)c1ccc(OC(=O)c2ccccc2)cc1)c1ccc(Cl)cc1 | 13.8%
7 | O=C1/C=C/[C@@H](O)[C@@H]2C[C@@H](O)C[C@H]2/C=C/CCC[C@H](CCc2ccc3ncccc3c2)O1 | -52.3% (active)
8 | COc1ccc2c(c1)nnc1c3cccnc3[nH]c21 | -31.4% (active)
9 | O=C(c1ccc(Cl)cc1)C1C(c2ccccc2)C1[N+](=O)[O-] (configuration not stated) | 99.3%
10 | Cc1cc(O)cc(-c2c(-c3ccnc(-c4cccnc4)c3)cnn2C)c1 | 46%
11 | CC(C)(C)OC(=O)N1CCN(CCn2cc(C(F)(F)F)c3c(Cl)ncnc32)CC1 | 16.4%
12 | Nc1ccc(-c2nc3cc(Oc4ccc(Oc5ccc6[nH]c(-c7ccc(N)cc7)nc6c5)cc4)ccc3[nH]2)cc1 | 103%
13 | NNc1ccc(S(N)(=O)=O)cc1 | 75.9%
14 | Cc1ccc(-n2nc3n(/c2=N\C(=O)NS(=O)(=O)c2ccc(C)cc2)CCN3C2=NCCN2)cc1 | 146%
15 | CC(C)NC(=O)N1C(=O)CCC1NNC(=O)c1ccc([N+](=O)[O-])cc1 (configuration not stated) | 107%
16 | O=C1OC(/C=C/c2ccccc2)=NC/1=C/c1ccccc1[N+](=O)[O-] | 96.2%
17 | NC(=NCCCOc1ccc(Cl)cc1)Nc1ccc(Cl)cc1 | 95.3%
18 | Cl.Fc1c[c-]c(-c2ccccn2)c(F)c1.[Pt].c1ccc([PH+](CC[PH+](c2ccccc2)c2ccccc2)c2ccccc2)cc1 | -29.2% (active)
19 | COC12C=C/C(=C(/C(=O)OCc3ccccn3)C(=O)CCCCCCCCC3(OC)C=C/C(=C(/C(=O)OCc4ccccn4)C(=O)CCCCCCCC1)O3)O2 | -19% (active)
20 | CCOC(=O)c1ccccc1SC(C[N+](=O)[O-])c1ccccc1 (configuration not stated) | 89.7%
21 | O=[N+]([O-])c1ccc(Sc2nc(Cl)nc(NC3CCCC3)n2)cc1 | -26% [100 µM] (active)

Row | SMILES | growth
22 | COc1cccc(C(=O)NNc2nc(Cl)nc(Cl)n2)c1 | 96.2%
23 | Cc1ccc(-c2nc3ccc(Cl)cn3c2NC2CCCCC2)o1 | 61.7%
24 | O=C1CCC(C(=O)N/N=C/c2ccc([N+](=O)[O-])cc2)N1 (configuration not stated) | 96.7%
25 | CC1(C)CC[C@]2(C(=O)O)CC[C@]3(C)C(=CC[C@@H]4[C@@]5(C)Cc6c([nH]c7ccccc67)C(C)(C)[C@@H]5CC[C@]43C)[C@@H]2C1 | 16.2%
26 | COc1cc(OC)c(/C=C/S(=O)(=O)Cc2ccc(OC)c(NCC(=O)O)c2)c(OC)c1 | -32% (active)
27 | COc1cc(/C=N/NC(=O)c2ccccc2Nc2cccc(C(F)(F)F)c2)cc(OC)c1OC | -5.58% (active)
28 | CN1CCN(Cn2nc(-c3cc(Cl)cc(Cl)c3Cl)oc2=S)CC1 | 82%
29 | COc1cc2c(cc1NC(=O)C(F)(F)F)-c1ccc(NC(=O)C(F)(F)F)cc1C2 | 99.3%
30 | CS(=O)(=O)CCNCc1ccc(-c2ccc3ncnc(Nc4ccc(OCc5cccc(F)c5)c(Cl)c4)c3c2)o1 | 20.3%
31 | COCCOc1cc2ncnc(N3CCN(S(=O)(=O)c4ccccc4Cl)CC3)c2cc1OCCOC | 56%
32 | c1ccc(OCc2nnc(-c3ccc(Oc4ccccc4)cc3)o2)cc1 | 99.6%
33 | COc1ccc(OCC(CO)N2CCN(c3ccccc3)CC2)cc1 (configuration not stated) | 123%
34 | COc1cc(C2=NNC(c3ccc(N(C)C)cc3)C2)cc(OC)c1OC (configuration not stated) | -33.6% (active)
35 | CC(=C(c1ccc(OCCN2CCCCC2)cc1)c1ccc(OCCN2CCCCC2)cc1)c1ccc(Cl)cc1 | -62% (active)
36 | O=C(O)c1ccnc(Br)c1 | 96.5%
37 | Cc1cc(C(C)(C)C)cc(C)c1CC1=NCCN1 | 102%
38 | COCCN(C(=O)Cc1cccs1)C(C(=O)NCc1ccc(OC)cc1)c1ccc(C(C)C)cc1 (configuration not stated) | 105%
39 | C=C1C(=O)O[C@H]2[C@H]1CC/C(Cn1cc(-c3ccccc3)nn1)=C\CC[C@@]1(C)O[C@@H]21 | -28.9% (active)
40 | O=C1C(Cl)=C(Nc2cccc3cc4ccccc4nc23)C(=O)c2ccccc21 | 47.8%
41 | CCN(CC)Cc1cc(Nc2ccnc3cc(Cl)ccc23)cc(-c2ccc(Cl)cc2)c1O | 51.3%
42 | CN=C(N)N/N=C(\C)c1ccc2c(c1)Cc1cc(/C(C)=N/NC(N)=NC)ccc1-2 | -23.2% (active)

Row | SMILES | growth
43 | Cc1cc(C)c(CCc2cc(C)c(C)cc2C)cc1C | 99.9%
44 | NC(N)=N/N=C/c1ccc(-c2ccc(-c3cc(Cl)cc(Cl)c3)s2)cc1 | 24.9%
45 | Clc1ccc2c(NCCCn3cnc4c(N5CCCC5)nc(Cl)nc43)ccnc2c1 | 81.6%
46 | CCOC(=O)N/N=C\C(C)=N\NC(=O)OCC | 92.9%
47 | CCCCn1c(Cc2ccc(Cl)cc2)nc2cc(OC)c(OC)cc2c1=O | 53.7%
48 | CN1C(=O)/C(=C\c2nc([P+](c3ccccc3)(c3ccccc3)c3ccccc3)c(N3CCOCC3)o2)SC1=S | -15.1% (active)
49 | CC1(C)CC[C@]2(C(=O)N[C@H](CO)Cc3ccccc3)CC[C@]3(C)C(=CC[C@@H]4[C@@]5(C)CCCNC(C)(C)[C@@H]5CC[C@]43C)[C@@H]2C1 | 31.2%
50 | Nc1c(C(=O)Nc2cccc3cnccc23)sc2nc3c(cc12)C(=O)CCC3 | 60.2%
51 | O=C(N=Nc1c(O)[nH]c2ccccc12)Nc1ccc(Br)cc1 | 70.2%
52 | Cc1ccc(Nc2cccc3ccccc23)cc1 | 96.2%
53 | COc1ccc2oc(-c3ccc(Cl)cc3)c(N3CCN(C)CC3)c2c1 | 28.2%
54 | Nc1cc(C(=O)O)cc(C(=O)O)c1 | 90.2%
55 | Cc1cccc(-c2nnc(SCC(=O)Nc3ncc(Cc4ccccc4)s3)n2N2C(=O)CSC2=S)c1 | 97.8%
56 | CC(C)(C)c1nc(-c2cccc(NS(=O)(=O)c3c(F)cccc3F)c2F)c(-c2ccnc(N)n2)s1 | 35.1%
57 | Cc1cc(C)cc(Nc2cc(C)nc3nc(C(F)(F)F)nn23)c1 | 15.4%
58 | COc1ccc(Cc2cnc(N)nc2N)cc1OC | 95.2%
59 | COc1ccc2c(c1)C=C1CSCC3=Cc4cc(OC)ccc4OC13O2 | -5.12% (active)
60 | O=C(Nc1ccc2c(c1)-c1ccccc1C2)C1CC(=O)N(c2ccc3c(c2)OCO3)C1 (configuration not stated) | 112% [50 µM]
61 | O=Cc1ncc(-c2ccc(C(F)(F)F)cc2)c(NC2CCCCCC2)n1 | -50.6% [100 µM] (active)
62 | N#C/C(=C\c1cn(Cc2ccccc2)c2ccccc12)C(=O)Nc1ncc(Cc2ccccc2Cl)s1 | 93.1%
63 | Cc1cccc2c(=O)c3c(sc12)c(NCCCNCCO)nc1ccccc13 | 14.6%

Row | SMILES | growth
64 | Cc1nc2ccccc2c(/C=C/c2ccc(C(F)(F)F)cc2)c1C(=O)/C=C/c1ccccc1 | -19% (active)
65 | Nc1ncnc2c1C(c1ccc([N+](=O)[O-])cc1)c1sc3c(F)cccc3c1O2 (configuration not stated) | 97.2%
66 | CCCCCCCCN(CCCCCCCC)C(=N)c1ccnc2ccccc12 | -68.5% (active)
67 | O=C(CCc1nnc2sc(OCc3ccccc3)nn12)c1nc2ccc([N+](=O)[O-])cc2[nH]1 | 97.9%
68 | Nc1nc2ccccc2c2c(=O)c3cc(Cl)ccc3sc12 | 103%
69 | O=C(Cc1ccccc1)NNc1nc(Cl)nc(N2CCN(C(c3ccccc3)c3ccccc3)CC2)n1 | 58.2%
70 | CCCCOC(OCCCC)c1ccccc1 | 96.7%
71 | C#CCOC(=O)/C=C/c1cn(-c2ccccc2)nc1-c1ccc(OC)cc1 | 110%
72 | COc1ccc(-n2c(SCc3cc(OC)c(OC)c(OC)c3)nc3ccc(C)cc3c2=O)cc1 | 31.1%
73 | C(=N\Nc1nnc2n1N=C(c1ccccc1)CS2)/c1ccc(OCc2ccccc2)cc1 | 97.6%
74 | CC(C)=CC(=O)C1C(=O)c2ccccc2C1=O | 120%
75 | Cn1nc(C(C)(C)C)cc1NC(=O)Cc1ccc(/C=C2\C(=O)Nc3ccccc32)cc1 | 48.2%
76 | COc1cc2ncnc(Nc3ccc(C(=O)/C=C/c4ccc(C(F)(F)F)cc4F)cc3)c2cc1OC | 85.9%
77 | CCOC(=O)Cn1c(C)c(/C=N/NC(=O)c2cc3c(ccc4ccccc43)o2)c2ccccc21 | 0.68% (active)
78 | COc1ccc(-c2csc(NC(=O)CSc3nc(C)c(-c4ccccc4)n3Nc3ccccc3)n2)cc1 | 50.3%
79 | CC(C)(Sc1cc(C(C)(C)C)c(O)c(C(C)(C)C)c1)Sc1cc(C(C)(C)C)c(OC(=O)CCCC(=O)O)c(C(C)(C)C)c1 | 67.6%
80 | O=C(Cn1c2ccccc2c2ccncc21)N/N=C\c1ccc2ccccc2c1 | 40.5%
81 | c1cncc(CNc2ccccc2-c2nnc(Nc3ccc4c(c3)OCO4)o2)c1 | -22.5% (active)
82 | N#CCCc1ccc(O)cc1 | 95.6%
